From PubChem BioAssay (NCI)
The panel holds about 79,000 compounds, 15% with a hit somewhere; the sample as a whole holds those more often. Values without a mark were called inactive. Active and inactive are the calls of the source. Rule as the data show it: active = growth inhibition above about 70%; inactive = the rest.

Assays:
[1] = NCI Yeast Anticancer Drug Screen. Data for the rad50 strain (AID 155);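 also: 0% = growth of vehicle-only cultures of the same strain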; settings: S. cerevisiae rad50 strain growth inhibition, stronger effect = higher value
How it was run: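 Cells are treated with compound, grown, and their growth is then scored against vehicle-only cultures of the same repair-deficient yeast strain.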

[2] = NCI Yeast Anticancer Drug Screen. Data for the mec2-1 strain (AID 157); settings: S. cerevisiae mec2-1 strain, stronger effect = higher value
How it was run: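 mec2-1 yeast strain, carrying an alteration in DNA damage repair or cell cycle control, was exposed to compounds; growth inhibition was measured relative to vehicle-treated controls.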

[3] = NCI Yeast Anticancer Drug Screen. Data for the sgs1 mgt1 strain (AID 161);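 also: 0% = growth of cultures given vehicle only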; settings: S. cerevisiae sgs1 mgt1 strain, stronger effect = higher value
How it was run: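 Compounds are added to genetically altered yeast, and growth is compared with cultures given vehicle alone to give percent inhibition.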

[4] = NCI Yeast Anticancer Drug Screen. Data for the cln2 rad14 strain (AID 165);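 also: 0% = growth equal to vehicle treated cultures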; settings: S. cerevisiae cln2 rad14 strain, stronger effect = higher value
How it was run: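 Yeast carrying cln2 and rad14 alterations (cell cycle control and DNA damage repair) were exposed to compounds. Growth inhibition was measured against vehicle-treated controls.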

[5] = NCI Yeast Anticancer Drug Screen. Data for the bub3 strain (AID 167); settings: S. cerevisiae bub3 mutant strain, stronger effect = higher value
How it was run: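 Part of a panel of yeast mutants defective in DNA damage repair or cell cycle regulation. Each strain is grown with compound, and inhibition is calculated relative to solvent-treated cultures.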

[6] = NCI Yeast Anticancer Drug Screen. Data for the mlh1 rad18 strain (AID 175); settings: S. cerevisiae mlh1 rad18 strain growth inhibition, stronger effect = higher value
How it was run: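 Growth inhibition of the yeast strain was measured after compound exposure and expressed relative to vehicle-treated controls. The strain carries defined defects in DNA damage repair.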

[7] = at 5.0 µM (retest, dose inferred, filed as 0.5)
[8] = at 50.0 µM (retest, dose inferred, filed as 5.0)

SMILES	growth inhibition [1, 7] [%]	growth inhibition [1, 8]	growth inhibition ([1]; at 50.0 µM)	growth inhibition [2, 7] [%]	growth inhibition [2, 8]	growth inhibition ([2]; at 50.0 µM)	growth inhibition [3, 7]	growth inhibition [3, 8]	growth inhibition ([3]; at 50.0 µM)	growth inhibition [4, 7] [%]	growth inhibition [4, 8]	growth inhibition ([4]; at 50.0 µM)	growth inhibition [5, 7]	growth inhibition [5, 8]	growth inhibition ([5]; at 50.0 µM)	growth inhibition [6, 7] [%]	growth inhibition [6, 8]	growth inhibition ([6]; at 50.0 µM)
CC1NC(=O)OC1(C)c1ccccc1 (stereo not given)	3	-3%	50.5%	-5	-12%	9.2%	2%	2%	-7.5%	1	-4%	-35.8%	10%	30%	12.1%	12	1%	-20.6%
O=C(O)CCCCCCC(=O)CCl	30	74% (active)	72% (active)	22	82% (active)	83.5% (active)	24%	74% (active)	66.2%	25	38%	23.9%	30%	78% (active)	58.4%	19	86% (active)	72.9% (active)
C#CCNC1=CC(=O)CCC1	-14	16%	-12.1%	0	-1%	9.55%	-3%	-10%	-4.55%	17	6%	58.5%	14%	-13%	35.5%	-4	1%	17.6%
NN=C(CC(O)(C(F)(F)Cl)C(F)(F)Cl)CC(O)(C(F)(F)Cl)C(F)(F)Cl	32	99% (active)	98.9% (active)	32	99% (active)	99.2% (active)	26%	99% (active)	99.1% (active)	33	100% (active)	99.3% (active)	6%	100% (active)	99% (active)	38	99% (active)	98.8% (active)
Cc1nc(Cl)nc(N)c1[N+](=O)[O-]	2	44%	53.8%	8	55%	44.1%	3%	30%	24.8%	-3	19%	10.8%	-6%	31%	22.9%	6	41%	45.1%
Oc1ccc(C/C=C/c2ccccc2)cc1O	3	98% (active)	56.8%	4	99% (active)	99.1% (active)	13%	99% (active)	47.8%	-7	98% (active)	98.8% (active)	-1%	98% (active)	99.2% (active)	9	98% (active)	99.2% (active)
CC1=CC(=O)[C@@H](O)[C@]2(C)[C@H]3[C@@]4(O)OC[C@]35[C@H]([C@@H](C)[C@H]4O)[C@@H](OC(=O)C(C)(C)CO)C(=O)O[C@@H]5C[C@@H]12	10	44%	90.7% (active)	15	45%	90.8% (active)	6%	40%	88.3% (active)	17	51%	90.5% (active)	6%	39%	92.2% (active)	6	51%	-7.05%
CCCCCCCCCCCCCC(N)c1ccc(C)cc1 (stereo not given)	60	97% (active)	99% (active)	0	98% (active)	99.2% (active)	99% (active)	98% (active)	99.5% (active)	3	97% (active)	97.7% (active)	13%	97% (active)	98.5% (active)	33	97% (active)	98.3% (active)
O=C(O)/C=C/c1ccc(Cl)c(Cl)c1	9	83% (active)	93.1% (active)	-15	55%	64.3%	11%	59%	55.1%	19	45%	63.5%	-1%	77% (active)	86.8% (active)	-17	90% (active)	92.9% (active)
CCCC/C=C1\CCC(CN2CCCCC2)C1=O (stereo not given)	44	70% (active)	89.2% (active)	40	60%	69.8%	75% (active)	96% (active)	85.3% (active)	59	75% (active)	77.2% (active)	84% (active)	98% (active)	67.2%	56	83% (active)	88% (active)
O/N=C(/CN1CCN(c2ccccc2)CC1)c1ccccc1	1	-1%	45.4%	0	-2%	-14.4%	-4%	-3%	10.7%	2	1%	-68.2%	-2%	-2%	13.4%	1	-4%	-3.8%
CCCCCCCCCCCC(O)=C1C(=O)CC(O)CC1=O (stereo not given)	33	88% (active)	88.3% (active)	25	97% (active)	91.6% (active)	48%	98% (active)	91% (active)	40	91% (active)	90.3% (active)	42%	97% (active)	89.7% (active)	46	96% (active)	82.8% (active)
N#Cc1ccc(C(F)(F)F)cc1[N+](=O)[O-]	47	99% (active)	99% (active)	44	99% (active)	99.2% (active)	63%	99% (active)	99.4% (active)	20	99% (active)	98.8% (active)	31%	99% (active)	99.2% (active)	37	99% (active)	99.2% (active)
CCS(=O)(=O)/C=C\S(=O)(=O)CC	-154	-117%	37.2%	-52	-36%	47.5%	-64%	-43%	47.3%	-49	-37%	-12.7%	-65%	-59%	88.3% (active)	-147	-70%	69%
CCCCNC(=O)OCCN=C1c2ccccc2C(Br)C(Br)c2ccccc21 (stereo not given)	5	37%	98.4% (active)	2	23%	98.5% (active)	-5%	21%	97.3% (active)	7	20%	97.8% (active)	9%	28%	97.8% (active)	13	74% (active)	98.5% (active)
N#CC1C(=O)NC(=O)CC1c1ccccc1 (stereo not given)	10	99% (active)	99.2% (active)	-10	99% (active)	99.2% (active)	10%	99% (active)	99% (active)	10	99% (active)	99.3% (active)	0%	99% (active)	99.3% (active)	13	99% (active)	99.2% (active)
COc1ccc2c(c1OC)C1=C(C2=O)c2cc3c(cc2CCN1)OCO3	-4	76% (active)	23.1%	0	86% (active)	45.7%	9%	92% (active)	61.5%	2	95% (active)	40.9%	-15%	51%	68.4%	8	93% (active)	53.1%
CN1C(=O)c2cccc3c([N+](=O)[O-])ccc(c23)C1=O	-2	55%	79.3% (active)	-30	65%	17%	3%	68%	73.2% (active)	10	84% (active)	56.1%	-9%	80% (active)	10.2%	15	75% (active)	27.6%
CCNC(=S)N/N=C/c1ccccn1	-15	95% (active)	81.5% (active)	-42	92% (active)	84% (active)	-29%	95% (active)	78.2% (active)	-21	95% (active)	81.2% (active)	-15%	95% (active)	82.5% (active)	-33	97% (active)	76.5% (active)
NC(=O)C1C(=O)c2cccc3c2C1(Br)C(Br)CCC3 (stereo not given)	12	99% (active)	99.2% (active)	-5	100% (active)	99.4% (active)	26%	100% (active)	99.5% (active)	2	98% (active)	98.8% (active)	7%	99% (active)	99.2% (active)	12	99% (active)	99.3% (active)
